This is a sample that favours compounds with a hit; in the whole collection about 28% have one here.
Pyk2 oligo antag = blocks oligomerization of human Pyk2 in cells; Q293 cells, Pyk2 FERM NanoBiT luminescence; hits give low values; z-score (the deposit names both 25 µM and 10 µM); actives 0.83% (n = 99,000); AID 1347419;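 active = Z-score of -3 or lower, scaled per plate to the spread of control and sample wells; inactive = z-score above -3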;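 also: negative z-score means lost luminescence so less FERM oligomerization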
Target sequence (Q14289 whole entry, looked up): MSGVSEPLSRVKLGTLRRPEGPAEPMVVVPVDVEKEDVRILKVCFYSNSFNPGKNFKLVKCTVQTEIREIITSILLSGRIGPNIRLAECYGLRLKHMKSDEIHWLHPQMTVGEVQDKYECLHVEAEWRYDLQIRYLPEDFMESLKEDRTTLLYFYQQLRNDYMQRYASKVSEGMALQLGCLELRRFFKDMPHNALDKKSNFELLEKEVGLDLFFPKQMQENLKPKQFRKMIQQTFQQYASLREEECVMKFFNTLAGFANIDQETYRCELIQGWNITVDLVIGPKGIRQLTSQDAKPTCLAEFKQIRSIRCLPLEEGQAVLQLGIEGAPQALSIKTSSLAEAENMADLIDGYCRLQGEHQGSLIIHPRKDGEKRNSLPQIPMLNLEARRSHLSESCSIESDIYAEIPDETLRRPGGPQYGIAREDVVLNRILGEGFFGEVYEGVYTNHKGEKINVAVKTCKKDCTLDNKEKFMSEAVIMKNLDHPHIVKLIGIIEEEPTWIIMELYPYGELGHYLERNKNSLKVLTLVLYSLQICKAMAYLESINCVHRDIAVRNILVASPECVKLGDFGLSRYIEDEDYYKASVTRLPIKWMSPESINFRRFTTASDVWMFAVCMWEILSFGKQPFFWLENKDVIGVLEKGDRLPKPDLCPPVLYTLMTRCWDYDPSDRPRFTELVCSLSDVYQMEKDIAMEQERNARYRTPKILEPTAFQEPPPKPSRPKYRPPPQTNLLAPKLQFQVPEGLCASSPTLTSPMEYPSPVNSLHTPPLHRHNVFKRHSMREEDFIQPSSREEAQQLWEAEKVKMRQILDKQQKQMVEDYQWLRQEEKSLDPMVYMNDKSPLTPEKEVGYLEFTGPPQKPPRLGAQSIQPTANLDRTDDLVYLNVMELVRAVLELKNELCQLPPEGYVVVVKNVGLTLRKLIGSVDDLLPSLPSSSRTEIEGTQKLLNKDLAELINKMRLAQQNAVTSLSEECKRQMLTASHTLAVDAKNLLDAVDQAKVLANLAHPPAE
CYP2C19 act = activators of human cytochrome P450 2C19. 96,000 tested, under 10 active. AID 1025. activation factor at 5 µM. P33261. recombinant CYP2C19, luciferin-H EGE luminescence; hits give high values; 0 = fully inhibited enzyme, 1 = untreated enzyme;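 active = activation factor of at least 2 at 5 µM in the primary screen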;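 also: 0 = wells with 2.5 mM tranylcypromine and 1 = vehicle-only wells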
CYP2C19 inh = blocks human cytochrome P450 2C19 | P33261 | CYP2C19 Supersomes, luciferin-H EGE luminescence, 30 min | inhibition, % at 5 µM | actives 21% (n = 96,000);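 active = CYP2C19 inhibition above a set limit at 5 µM in the primary screen, cut at about 50% in these data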;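 also: plate controls were negative control wells for no effect and 2.5 mM tranylcypromine positive control for full effect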
CYP2C9 act = CYP2C9 (human) activation | activation factor at 5 µM | recombinant CYP2C9, luciferin-H conversion, luminescence; hits give high values; factor 1 = untreated enzyme, 0 = blocked | actives 1.4% (n = 96,000) | P11712 | AID 1024;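 active = activation factor of 2 or more for CYP2C9 at a 5 µM dose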;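 also: 0 = sulfaphenazole-blocked wells and 1 = vehicle-only wells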
CYP2C9 inhib = inhibitors of human CYP2C9 | CYP2C9 Supersomes, luciferin-H conversion, luminescence | actives 20% (n = 96,000) | AID 777 | inhibition, % at 5 µM | P11712;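 active = blocking of liver enzyme CYP2C9 beyond about 50% at 5 µM, limit read from the data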
Starred values were filed as active, the others as inactive.

For Cc1noc(C)c1S(=O)(=O)Nc1ccc(C(=O)N2CCCCC2)cc1 the results were Pyk2 oligo antag 1.22, CYP2C19 act 0.8, CYP2C19 inh 23.1, CYP2C9 act 0.5 and CYP2C9 inhib 52.0*.
Cc1noc(C)c1C(=O)Nc1sc(C)c(-c2ccccc2)c1C#N was read as Pyk2 oligo antag -0.3, CYP2C19 act 0.4, CYP2C19 inh 61.7*, CYP2C9 act 0.2 and CYP2C9 inhib 76.1*.
`COCC(=O)NC1CC2CCCC(C1)N2Cc1ccccc1` (stereo not drawn) gave Pyk2 oligo antag 1.58, CYP2C19 act 1.1, CYP2C19 inh -8.7, CYP2C9 act 1 and CYP2C9 inhib -2.2.
COc1cc(CNC2CCCC2)cc(OC)c1 was read as Pyk2 oligo antag 0.37, CYP2C19 act 0.3, CYP2C19 inh 71.2*, CYP2C9 act 0.6 and CYP2C9 inhib 39.8.
`O=C(CSCC(=O)N1CCCCC1)OCC(=O)c1c[nH]c2ccccc12` gave Pyk2 oligo antag -0.24, CYP2C19 act 0.3, CYP2C19 inh 69.1*, CYP2C9 act 1.7 and CYP2C9 inhib -74.8.
`Cc1ccc(C)c(OCC(=O)Nc2ccc3c(c2)OCO3)c1C` gave Pyk2 oligo antag -0.46, CYP2C19 act 0.9, CYP2C19 inh 5.5, CYP2C9 act 2.9* and CYP2C9 inhib -191.0.
For COc1ccc(C)cc1C(=O)CCC(=O)Nc1ccccc1N1CCOCC1 the results were Pyk2 oligo antag -0.33, CYP2C19 act 0.2, CYP2C19 inh 80.6*, CYP2C9 act 0.2 and CYP2C9 inhib 81.9*.
`Cc1nnc(SCc2ccc3c(c2)OCO3)s1` gave Pyk2 oligo antag -0.15, CYP2C19 act 0.3, CYP2C19 inh 69.4*, CYP2C9 act 0.5 and CYP2C9 inhib 54.7*.
For O=C1c2ccccc2C(=O)N1CCCc1nc2ccccc2c(=O)n1CCCn1ccnc1 the results were Pyk2 oligo antag 1.62, CYP2C19 act 0.1, CYP2C19 inh 85.9*, CYP2C9 act 0 and CYP2C9 inhib 98.8*.
For CC(C)c1ccc(S(=O)(=O)N2CCN(CCC(=O)Nc3ccc(N(C)C)cc3)CC2)cc1 the results were Pyk2 oligo antag -0.56, CYP2C19 act 0.8, CYP2C19 inh 24.0, CYP2C9 act 0.5 and CYP2C9 inhib 48.2.
`O=C(CCC(=O)OCC(=O)c1ccccc1)NC1CCCCC1` gave Pyk2 oligo antag 0.36, CYP2C19 act 0.5, CYP2C19 inh 49.3, CYP2C9 act 0.7 and CYP2C9 inhib 31.7.
Screening Cc1cc2ccccc2n1CCNC(=O)C(C)Oc1ccccc1 (stereo not drawn) returned CYP2C19 act 0, CYP2C19 inh 100.4*, CYP2C9 act 0.1 and CYP2C9 inhib 87.2*.
`Cc1c(C(=O)NC(C)C)sc2ncn(CC(=O)N3CCC(C)CC3)c(=O)c12` gave Pyk2 oligo antag -0.3, CYP2C19 act 0.6, CYP2C19 inh 38.7, CYP2C9 act 0.4 and CYP2C9 inhib 62.6*.
O=C(O)CCC(=O)Nc1nnc(C(F)(F)F)s1 was read as Pyk2 oligo antag 0.07, CYP2C19 act 1, CYP2C19 inh -1.1, CYP2C9 act 1.1 and CYP2C9 inhib -5.4.
Screening Cc1ccc(C(=O)N2CCN(c3ccc(NC(=O)c4ccc(Br)o4)cc3)CC2)cc1 returned Pyk2 oligo antag -0.73, CYP2C19 act 0.7, CYP2C19 inh 27.9, CYP2C9 act 0.5 and CYP2C9 inhib 50.2*.
`C=CCn1c(N)c(C(=O)Nc2ccccc2OC)sc1=S` gave Pyk2 oligo antag -1.21, CYP2C19 act 0.2, CYP2C19 inh 77.7*, CYP2C9 act 0.2 and CYP2C9 inhib 84.7*.
For Cc1ccc(C)c(S(=O)(=O)Nc2ccccc2C(=O)Nc2ccccc2N2CCOCC2)c1 the results were Pyk2 oligo antag -2.16, CYP2C19 act 0.1, CYP2C19 inh 94.3*, CYP2C9 act 0 and CYP2C9 inhib 97.1*.
`COC(=O)c1sccc1NC(=O)CSc1nnnn1-c1ccccc1F` gave Pyk2 oligo antag -1.04, CYP2C19 act 1, CYP2C19 inh 3.5, CYP2C9 act 2.1* and CYP2C9 inhib -113.5.
For COc1cc(C=O)ccc1OCCOCCOc1cc(C)ccc1Cl the results were Pyk2 oligo antag 0.21, CYP2C19 act 0.5, CYP2C19 inh 49.9, CYP2C9 act 0.5 and CYP2C9 inhib 51.8*.
Screening CC1CCCN(Cc2cnc(Cl)s2)C1 (stereo not drawn) returned Pyk2 oligo antag -0.14, CYP2C19 act 0.5, CYP2C19 inh 53.1*, CYP2C9 act 1 and CYP2C9 inhib 2.5.
Cn1c(C(=O)OC(C(=O)NC2CCCC2)c2ccncc2)cc2sccc21 (stereo not drawn) was read as Pyk2 oligo antag -1.31, CYP2C19 act 0.1, CYP2C19 inh 94.8*, CYP2C9 act 0.3 and CYP2C9 inhib 71.7*.
Screening Cc1ccc(-c2c(C#N)c(N)nc3c2CCCCC3)o1 returned Pyk2 oligo antag 0.5, CYP2C19 act 0.5, CYP2C19 inh 53.1*, CYP2C9 act 0.5 and CYP2C9 inhib 50.4*.
Screening CCOc1ccc(OCC)c2sc(C)nc12 returned Pyk2 oligo antag -0.19, CYP2C19 act 0.6, CYP2C19 inh 42.5, CYP2C9 act 0.8 and CYP2C9 inhib 17.2.
Screening COC(=O)CP(=O)(c1ccccc1)c1ccccc1 returned Pyk2 oligo antag 1.08, CYP2C19 act 1.2, CYP2C19 inh -24.7, CYP2C9 act 1.2 and CYP2C9 inhib -20.9.
`Cn1nnc(NCc2cc(Br)ccc2OCc2cccs2)n1` gave Pyk2 oligo antag -0.87, CYP2C19 act 0.6, CYP2C19 inh 37.2, CYP2C9 act 0.6 and CYP2C9 inhib 43.9.
For O=C(Nc1nc(-c2cc(Cl)sc2Cl)cs1)c1ccc(Br)s1 the results were Pyk2 oligo antag 0.76, CYP2C19 act 1, CYP2C19 inh -4.1, CYP2C9 act 1 and CYP2C9 inhib -2.4.
CC(=O)Nc1ccc(S(=O)(=O)N2C3CCCC2CC(NC(=O)C2CCCCC2)C3)cc1 (stereo not drawn) was read as Pyk2 oligo antag 0.99, CYP2C19 act 0.9, CYP2C19 inh 14.5, CYP2C9 act 0.7 and CYP2C9 inhib 26.8.
CC1CCCC(NC(=O)Cn2cc3c(n2)CCCCC3)C1C (stereo not drawn) was read as CYP2C19 act 1, CYP2C19 inh -0.9, CYP2C9 act 1.4 and CYP2C9 inhib -44.8.
Screening COc1cc(C)c(CN2CCCCC2CO)cc1C (stereo not drawn) returned Pyk2 oligo antag 0.12, CYP2C19 act 0.8, CYP2C19 inh 18.1, CYP2C9 act 1 and CYP2C9 inhib -0.5.
For CCOc1ccc(N(C(C)C(=O)N/N=C(\C)c2cccc(NC(=O)c3ccccc3)c2)S(C)(=O)=O)cc1 (stereo not drawn) the results were Pyk2 oligo antag -0.33, CYP2C19 act 0.2, CYP2C19 inh 76.3*, CYP2C9 act 0.3 and CYP2C9 inhib 69.1*.
For CCCn1c(N2CCN(CC(=O)Nc3ccc4c(c3)OCCO4)CC2)nc2ccccc21 the results were Pyk2 oligo antag -2.25, CYP2C19 act 0.8, CYP2C19 inh 23.2, CYP2C9 act 0.9 and CYP2C9 inhib 13.5.
Cc1ccc(C)c(NC(=O)CCC(=O)OC(C(=O)c2ccccc2)c2ccccc2)c1 (stereo not drawn) was read as Pyk2 oligo antag 1.21, CYP2C19 act 1, CYP2C19 inh 1.0, CYP2C9 act 1 and CYP2C9 inhib 2.0.

Screens: PubChem BioAssay, Sanford-Burnham Center for Chemical Genomics
